From PubChem BioAssay
ELG1 repair inh: blocks ELG1-dependent DNA repair in HEK293T cells; 330,000 tested, 2.3% active; Potency, µM (highest dose often 46.1 µM), without a hit: at the highest dose activity change, negative = inhibition, hits mostly inhibitors; HEK293T ELG1-luciferase reporter, luminescence, 16 h; DNA damage induced by 5-fluorouridine; also: % is scaled to controls: 0 for no effect and ±100 for the full control effect; nearly all actives have a fitted effect of over 55% in size
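5-Fluorouridine DNA damage + compound/DMSO, 2,000 cells/well, 16 h, 37 °C/5% CO2. ONE-Glo, 30 min RT, luminescence. Readout = decrease in reporter signal.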
NPC1 prom act: activators of NPC1 promoter. Huh7 NPC1 promoter luciferase reporter, 24 h. Potency, µM (series often up to 9.22 µM), without a hit: at the top dose activation, usual class: activators. 320,000 tested, 2.4% active; also: % of control where 0% means no effect; nearly all actives have a fitted effect of over 60% in size
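Readout is luciferase luminescence, reflecting NPC1 promoter activation in stably transfected Huh7 cells after 24 h compound exposure at 37 °C in reduced-serum medium with 10% FBS.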
FLuc counter: inhibits or activates purified firefly luciferase, miR-21 counter-screen | Potency, µM (doses to about 57.5 µM), without a hit: at the highest dose activity change, negative = inhibition, hits mostly inhibitors | AID 588342 | purified FLuc, Km substrates, luminescence inhibition | 360,000 tested, 6.9% active;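 also: plate controls were vehicle for no effect and reference inhibitor for full effect; nearly all actives have a fitted effect of over 55% in size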
Target sequence (P08659 whole entry, looked up): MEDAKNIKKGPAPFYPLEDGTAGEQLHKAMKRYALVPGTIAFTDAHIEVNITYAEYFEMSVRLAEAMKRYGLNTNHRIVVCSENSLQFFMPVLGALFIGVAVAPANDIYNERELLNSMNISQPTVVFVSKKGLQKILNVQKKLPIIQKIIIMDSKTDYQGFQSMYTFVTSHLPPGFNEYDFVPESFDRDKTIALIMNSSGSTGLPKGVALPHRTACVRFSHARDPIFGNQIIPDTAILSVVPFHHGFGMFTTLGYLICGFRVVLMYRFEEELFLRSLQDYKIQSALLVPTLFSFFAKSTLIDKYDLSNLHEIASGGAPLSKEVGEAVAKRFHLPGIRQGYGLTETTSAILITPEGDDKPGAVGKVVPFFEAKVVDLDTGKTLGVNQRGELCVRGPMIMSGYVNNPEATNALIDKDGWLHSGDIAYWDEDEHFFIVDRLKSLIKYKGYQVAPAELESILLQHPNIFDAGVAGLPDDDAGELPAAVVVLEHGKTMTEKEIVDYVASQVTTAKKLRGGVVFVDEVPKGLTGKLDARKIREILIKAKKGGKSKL
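Purified P. pyralis luciferase (10nM final) with 10uM D-luciferin and 10uM ATP (Km levels) in 50mM Tris acetate pH 7.5, 10mM Mg acetate, 0.01% Tween-20, 0.05% BSA; qHTS 6-point titration, ~60 µM downward; luminescence read.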
SMN2 splice enh: increases expression of the SMN2 splice variant | HEK293 SMN2-luciferase splicing reporter, luminescence, 30-36 h | Potency, µM (doses to about 46.1 µM), inactives show top-dose activity change, positive = activation, hits mostly activators | 210,000 tested, 2.8% active | AID 1458; also: % of control where 0% means no effect; nearly all actives have a fitted effect of over 55% in size
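HEK293 cells carry an SMN2 minigene-luciferase reporter in which exon 7 inclusion puts luciferase in frame. Cells were seeded at 2000 cells/well, attached for 10-12 hours, then exposed to compounds for 30-36 hours at 37C before ONE-Glo luminescence.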
ELG1 genotoxic: inducers of genotoxicity in HEK293T ELG1-luciferase cells; Potency, µM (highest dose often 46 µM), inactives show at the highest dose activity change, positive = activation, hits mostly activators; HEK293T ELG1-luciferase reporter, luminescence, 16 h; 330,000 tested, 1.3% active; also: % of control where 0% means no effect; nearly all actives have a fitted effect of over 60% in size
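Genotoxic stress is detected as increased luminescence from luciferase-tagged ELG1 in HEK293T cells, measured with ONE-Glo after a 16 hr treatment at 37 °C.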
Rab9 promoter act: activates the Rab9 promoter; Potency, µM (doses to about 9.22 µM), for the others: top-dose activation, negative = inhibition, usual class: activators; Huh7 Rab9 promoter-luciferase reporter, luminescence, 24 h; 320,000 tested, 2.8% active; also: % of control where 0% means no effect; nearly all actives have a fitted effect of over 60% in size
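Measured in stably transfected Huh7 cells bearing a Rab9 promoter–luciferase construct: 24 h compound treatment at 37 °C, followed by luminescence detection.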
Starred values were filed as active, the others as inactive; ? = inconclusive; . = no result shown; [ ] = dose if it differs, or a comment. Hits are enriched below; roughly 9.4% of the tested compounds scored in any of these assays. Calls follow the shape of the dose curve; as a rule, active = well fitted curve in the direction sought with a large enough effect; inconclusive = small, poorly fitted or top-dose-only effect, or another doubt; inactive = no such curve, though single readings can be large; an effect the other way counts as inactive or inconclusive. Potency is read from the fitted curve at half-maximal effect.

SMILES	ELG1 repair inh	NPC1 prom act	FLuc counter	SMN2 splice enh	ELG1 genotoxic	Rab9 promoter act
CN1CCc2c(sc(/N=C/c3cc(Cl)ccc3O)c2C#N)C1	?	18%	2.4µM*	.	16µM*	?
O=C(Nc1ccc(C(=O)N2CCN(c3cccc(Cl)c3)CC2)cc1)c1nsc2ccccc12	.	.	4.3µM*	.	.	.
CCCOc1ncnc2c1[nH]c1ccc(OC)cc12	?	1.1µM*	2.4µM*	.	?	0.56µM*
CS(=O)(=O)N1CCN(c2ccccc2NC(=O)c2ccc(-c3ccc(Cl)cc3Cl)o2)CC1	?	4%	-5%	-7%	-5%	-9%
Cc1ccc(NC(=O)c2ccc3c(c2)C(=O)N(CC2CCCO2)C3=O)cc1C (centres undefined)	-9%	0%	11µM*	.	2%	14%
O=[N+]([O-])c1ccc(-c2nc(-c3cccs3)c(-c3cccs3)[nH]2)cc1	21µM*	-9%	-12%	-17%	-12%	-10%
Cc1cc(C(=O)CN2C(=O)NC3(CCCCC3C)C2=O)c(C)n1Cc1cccs1 (centres undefined)	?	4µM*	6.7µM*	16µM*	?	2.8µM*
CCC(=O)NC(=S)Nc1ccc(NC(=O)c2ccco2)cc1	?	11%	?	17%	16%	29%
O=C(CSc1nc2ccccc2s1)Nc1ccc2c(c1)oc1ccccc12	?	17%	-2%	11µM*	8%	24%
O=C(N/N=C/c1cccnc1)c1ccc2c(c1)OCCO2	?	?	6µM*	8.9µM*	?	3.2µM*
O=C(/C=C/c1ccc(Br)cc1)NC(=S)N1CCOCC1	4%	2%	13µM*	.	6%	-4%
Cc1cccc(/C=C2\CS/C(=C\c3cccc(C)c3)C2=O)c1	?	-3%	8.5µM*	-6%	8%	3%
CCC(=O)OC1(C)C(=O)C=C2C=C(CCCNC(=O)OC(C)(C)C)OC=C2C1=O (centres undefined)	.	.	.	-3%	.	.
O=C(N/N=C/c1ccccn1)c1cccc(NC(=O)c2ccccc2Cl)c1	-2%	3%	17µM*	.	9%	15%
COc1ccc(S(=O)(=O)c2c(C(=O)c3ccc(C)c(C)c3)cnc3ccc(C)cc23)cc1	.	.	-3%	-51%	.	.
COc1cccc(N2C(=O)CSC23C(=O)N(CC(=O)Nc2cccc(Cl)c2)c2ccccc23)c1 (centres undefined)	.	.	-3%	.	.	.
CCCN(CCC)c1nc(-c2ccccn2)nc2ccccc12	?	-37%	6%	.	-10%	-55%
Cc1cc(Cl)ccc1OCCCC(=O)NN	-8%	0%	3%	2%	-1%	0%
O=C(Nc1cccc(C(F)(F)F)c1)c1cc2nc(-c3ccccc3)cc(C(F)(F)F)n2n1	.	.	-4%	-4%	.	.
Cc1nc(N2CCN(C)CC2)c2c3c(sc2n1)CCCC3	0%	3%	-3%	.	-21%	2%
Cc1ccccc1NC(=O)C(=O)Nc1ccccc1C	?	1.3µM*	?	.	?	0.89µM*
CC1Oc2ccccc2N(CC(=O)NCC2CCCO2)C1=O (centres undefined)	2%	3%	4%	-2%	1%	0%
COc1cc(NC(=O)CCC(=O)Nc2ccc3nc(N4CCOCC4)cc(C)c3c2)cc(OC)c1OC	?	24%	15µM*	.	6%	16%
CCOC(=O)c1c(C)[nH]c(C)c1S(=O)(=O)N1CCC(C(=O)Nc2ccc(F)cc2F)CC1	.	.	-8%	.	.	.
Cc1ccc(C)c(CN2C(=O)C3(c4ccccc42)N(c2ccc(Cl)cc2)C(=O)CS3(=O)=O)c1 (centres undefined)	.	.	-7%	.	.	.
SMILES	ELG1 repair inh	NPC1 prom act	FLuc counter	SMN2 splice enh	ELG1 genotoxic	Rab9 promoter act
Cc1cccc(C(=O)Nc2ccc(O)cc2C(=O)O)c1	8%	1%	21µM*	3%	-1%	11%
NCC1CCC(N)C(O[C@@H]2C(O)[C@H](O[C@H]3OC(CO)C(O)C(N)C3O)[C@@H](N)C[C@H]2N)O1 (some centres undefined)	.	.	.	-3%	.	.
O=C(Nc1ccccc1Cl)OC1CCCCC1	?	-1%	24µM*	.	4%	11%
COc1ccc2nc(NC(=O)C3=NN(c4ccccc4)C(=O)CC3)sc2c1	-20%	-4%	?	7%	1%	1%
CC(C)c1cc(C(=O)Nc2cc(Br)ccc2O)no1	?	24%	?	?	?	?
O=[N+]([O-])c1cc2cccnc2c2ncccc12	7.3µM*	1%	0%	.	-5%	-2%
Cn1c(=O)c2c(nc(N/N=C/c3ccncc3)n2Cc2ccccc2)n(C)c1=O	-12%	-4%	-1%	.	0%	2%
O=C(Nc1ccccc1)c1cn(-c2ccccc2)nc1-c1ccccc1	.	.	-2%	.	.	.
CC[C@H](C)[C@@H](NC(=O)O[C@@H]1Cc2cc(Br)ccc2O[C@H]1c1cccc(OC)c1)C(=O)OC	.	.	.	4%	.	.
Cc1cccc(Nc2nnc(-c3ccc(C)c(S(=O)(=O)NCC4CCCO4)c3)c3ccccc23)c1 (centres undefined)	.	.	-20%	8%	.	.
C=CCNC(=O)c1onc(CSc2ccc(Cl)cc2)c1C(=O)O	?	-2%	17µM*	?	-2%	2%
O=C(NC1CCCCC1)c1cc(-c2ccco2)on1	?	2.5µM*	6µM*	.	?	1.6µM*
O=S(=O)(Nc1nc2ccccc2nc1Nc1ccccc1Br)c1ccccc1	.	.	-6%	-9%	.	.
CC(C)Cn1c(N)c(C(=O)COC(=O)c2ccc(Br)cc2)c(=O)n(C)c1=O	21µM*	.	.	.	-2%	.
CC1CCN(c2c(NCC3CCC(C(=O)N4CCc5ccccc5C4)CC3)c(=O)c2=O)CC1 (centres undefined)	9.2µM*	-2%	2%	14%	-1%	0%
COc1ccc(CCNC(=O)Cn2cc(S(=O)(=O)Cc3ccccc3F)c3ccccc32)cc1OC	.	.	-4%	.	.	.
Cc1c(C(=O)Nc2cccc(Cl)c2)sc2nc3n(c(=O)c12)N=C(c1cccc(Br)c1)CS3	.	.	-4%	.	.	.
COc1ccc(/C=N/Nc2nc(-c3ccc(Cl)cc3)cc(C(F)(F)F)n2)cc1OC	?	-4%	?	-58%	-9%	0%
C/C(=N\NC(=O)c1csc(C)c1C)c1ccco1	?	4µM*	7.6µM*	11µM*	6.5µM*	2.2µM*
COc1ccc(/C=C/c2nnc(NC(=O)CSc3ccc(C)cc3)s2)cc1	12%	?	?	.	7%	30%
Nc1ccc(C(=O)OCc2nc3ccccc3s2)cc1	?	17%	17µM*	2%	?	27%
CC(N)CN (centres undefined)	.	.	.	-7%	.	.
COc1ccc(OCCCCn2c(-c3ccc(Cl)cc3)nc3ccccc3c2=O)cc1	.	.	3%	-8%	.	.
